Consider nine compounds from PubChem BioAssay (NCI).

This is part of a sample that, as a whole, favours compounds with a hit. Of some 83,000 tested, about 20% had one in any assay.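 Cells were grown in 96-well plates and exposed to the test compound at a single concentration for 48 hours; results are reported as percent growth, with values below 10 considered active.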 Unmarked numbers belong to inactive results. Activity calls are given as the source filed them.

Test systems include SK-MEL-2 melanoma; SN12C renal; UO-31 renal; TK-10 renal; ACHN renal; CAKI-1 renal; A498 renal; CCRF-CEM leukemia; MOLT-4 leukemia; SR leukemia; OVCAR-8 ovarian; OVCAR-5 ovarian; OVCAR-4 ovarian; SK-OV-3 ovarian; IGROV1 ovarian; OVCAR-3 ovarian; HS 578T breast; NCI/ADR-RES ovarian; RPMI-8226 leukemia; EKVX NSCLC.
Assay in all cases: NCI-60 one-dose screen, 48 h (100 = growth as untreated, 0 = no growth, -100 = all killed)
What all share (conditions): 10 µM unless noted

On to `c1cc(C2CCCCC2)ccc1-c1cnc2nonc2n1`, for which the growth was 8.16% (active) in the test on SK-MEL-2 melanoma; 19.5% in the test with SN12C renal; 29% in the test with UO-31 renal; 15.6% with TK-10 renal; 34.6% in the test with ACHN renal; 34.2% with CAKI-1 renal. Further, the growth with A498 renal is 9.62% (active); in the test with CCRF-CEM leukemia, 3.66% (active); in the test on MOLT-4 leukemia, -5.4% (active); in the test on SR leukemia it was 4.98% (active); in the test on OVCAR-8 ovarian, 8.93% (active); in the test with OVCAR-5 ovarian, 25.7%. For the same compound, the growth with OVCAR-4 ovarian is 43.9%; in the test on SK-OV-3 ovarian, 33.5%; in the test on IGROV1 ovarian it was 34.8%; in the test on OVCAR-3 ovarian, 1.51% (active); with HS 578T breast, 58.1%; in the test with NCI/ADR-RES ovarian, -3.11% (active).
In the case of `O=[N+]([O-])c1ccc(N/N=C/c2ccccc2O)nc1`, the growth in the test with SK-MEL-2 melanoma is 35%; in the test on SN12C renal, 37.7%; in the test on UO-31 renal it was 25.5%; with TK-10 renal, 26.2%; with ACHN renal, 27.3%; in the test with CAKI-1 renal it was 4.68% (active). Also, the growth was 97.8% in the test with A498 renal; 17.1% in the test with CCRF-CEM leukemia; 14.3% in the test on MOLT-4 leukemia; 14.8% with SR leukemia; 24.3% in the test on OVCAR-8 ovarian; 60.9% in the test with OVCAR-5 ovarian. The growth is 39.3% with OVCAR-4 ovarian; 32.7% in the test on SK-OV-3 ovarian; 18.6% with IGROV1 ovarian; 69.1% with OVCAR-3 ovarian; 79.7% in the test with HS 578T breast; 21.3% with NCI/ADR-RES ovarian.
For `COc1cc2ccc(C(C)=O)cc2cc1OC`, the growth in the test on SK-MEL-2 melanoma is 108%; in the test with SN12C renal it was 95.1%; in the test on UO-31 renal, 72.4%; in the test on TK-10 renal it was 138%; with ACHN renal, 91.9%; in the test on A498 renal, 65%. Further, the growth was 118% in the test on CCRF-CEM leukemia; 127% in the test with MOLT-4 leukemia; 105% with RPMI-8226 leukemia; 92.3% in the test with OVCAR-5 ovarian; 120% in the test on OVCAR-4 ovarian; 95.6% with SK-OV-3 ovarian. Moreover, the growth was 106% with IGROV1 ovarian, 100% in the test with OVCAR-3 ovarian, 97.1% in the test on HS 578T breast and 103% in the test on NCI/ADR-RES ovarian.
Regarding `COc1ccc(-c2ccc(-c3ccc(C(=N)N)s3)s2)cc1`, the growth in the test with SK-MEL-2 melanoma was -78.4% (active); in the test on SN12C renal, -51.8% (active); in the test with UO-31 renal, -71.4% (active); in the test on TK-10 renal, -90.7% (active); in the test with ACHN renal, -92.8% (active); with CAKI-1 renal, -82.8% (active). Further, the growth with A498 renal was -73.9% (active); in the test on MOLT-4 leukemia, -56.2% (active); with SR leukemia it was -40.6% (active); in the test on RPMI-8226 leukemia, -57.5% (active); in the test on OVCAR-8 ovarian, -66.9% (active); in the test on OVCAR-5 ovarian, -92.6% (active). The growth in the test on SK-OV-3 ovarian was -88.9% (active); with IGROV1 ovarian, -57.2% (active); in the test on OVCAR-3 ovarian, -80.8% (active); in the test with HS 578T breast, -56.8% (active); in the test on NCI/ADR-RES ovarian, -61.7% (active).
As for `Cc1nn(-c2ccccc2)c2nc3c(nc12)C1=NCCN1C(c1ccc(Cl)cc1)N3` (stereo unspecified), the growth in the test with SK-MEL-2 melanoma was 79.5%; in the test on SN12C renal, 89.5%; in the test with UO-31 renal, 59.2%; in the test on TK-10 renal, 94.4%; with ACHN renal, 87.3%; in the test on CAKI-1 renal it was 82.6%. The growth in the test with A498 renal was 85.6%; with MOLT-4 leukemia, 47.3%; with SR leukemia it was 6.3% (active); in the test on RPMI-8226 leukemia, 45.6%; in the test on OVCAR-8 ovarian, 87.5%; in the test with OVCAR-5 ovarian, 91%. Further, the growth in the test on OVCAR-4 ovarian was 80.3%; with SK-OV-3 ovarian it was 104%; with OVCAR-3 ovarian, 95.4%; in the test with HS 578T breast it was 60.7%; in the test on NCI/ADR-RES ovarian, 98.6%.
For `COc1ccc2c(c1)N(Cc1ccc(Cl)cc1)CCC2N1CCCC1=O` (stereo unspecified), the growth in the test on SK-MEL-2 melanoma is 64.4%; with SN12C renal it was 39.2%; in the test on UO-31 renal, 8.64% (active); in the test on TK-10 renal, 55.3%; in the test with ACHN renal, 53.3%; with CAKI-1 renal it was 40.8%. Moreover, the growth was -7.14% (active) in the test with A498 renal; 34.5% in the test with MOLT-4 leukemia; 34.2% in the test with SR leukemia; 50% in the test with OVCAR-8 ovarian; 66% in the test on OVCAR-5 ovarian; 34% in the test with OVCAR-4 ovarian. Besides, the growth was 43.4% in the test on SK-OV-3 ovarian; 13.2% with IGROV1 ovarian; 43.8% in the test with OVCAR-3 ovarian; 10.7% with HS 578T breast; 53.3% in the test on NCI/ADR-RES ovarian.
For `O=C(Nc1cccc(-n2ccc3c(NC(=O)c4ccccc4)nccc32)c1)c1ccc(Cl)c(Cl)c1`, the growth was -33.3% (active) with EKVX NSCLC; -83.8% (active) with SN12C renal; -78.1% (active) in the test with UO-31 renal; -75.9% (active) in the test on ACHN renal; -71.7% (active) in the test on CAKI-1 renal; -2.71% (active) in the test with A498 renal. For the same compound, the growth in the test on CCRF-CEM leukemia was -41.6% (active); with RPMI-8226 leukemia it was -51.3% (active); with OVCAR-5 ovarian, -36.4% (active); with OVCAR-4 ovarian, -88.7% (active); in the test with SK-OV-3 ovarian, 18.7%; in the test on IGROV1 ovarian it was -52.1% (active). The growth with OVCAR-3 ovarian was -81.3% (active); with NCI/ADR-RES ovarian it was -28.1% (active).
As to `COC(=O)[C@H](Cc1cn(C)cn1)NC(=O)[C@H](CC(C)C)NC(=O)Nc1cc(C(F)(F)F)cc(C(F)(F)F)c1`, the growth in the test on SK-MEL-2 melanoma was -95.4% [100 µM] (active); with SN12C renal, -92.8% [100 µM] (active); in the test on UO-31 renal, -96.7% [100 µM] (active); in the test with TK-10 renal it was -98.5% [100 µM] (active); in the test on ACHN renal, -100% [100 µM] (active); with CAKI-1 renal it was -99.2% [100 µM] (active). The growth in the test with A498 renal is -93.8% [100 µM] (active); in the test on MOLT-4 leukemia it was -57.2% [100 µM] (active); in the test on SR leukemia it was -46.5% [100 µM] (active); in the test with RPMI-8226 leukemia, -53.4% [100 µM] (active); with OVCAR-5 ovarian, -98.6% [100 µM] (active); in the test on OVCAR-4 ovarian, -97% [100 µM] (active). Moreover, the growth in the test with SK-OV-3 ovarian was -100% [100 µM] (active); in the test with IGROV1 ovarian it was -89.2% [100 µM] (active); in the test on OVCAR-3 ovarian, -98.8% [100 µM] (active); in the test on HS 578T breast, -17.3% [100 µM] (active); with NCI/ADR-RES ovarian, -67.3% [100 µM] (active).
Regarding `COC(=O)[C@@H](Cc1c[nH]c2ccccc12)NC(=O)/C=C/c1ccccc1`, the growth with SK-MEL-2 melanoma is 16.6%; in the test with SN12C renal it was 50.7%; in the test with UO-31 renal, 36.8%; with TK-10 renal it was 54.1%; with ACHN renal, 39.2%; with CAKI-1 renal, 31.7%. Also, the growth was -9.95% (active) in the test with A498 renal; 24.1% in the test on MOLT-4 leukemia; 18.4% in the test with SR leukemia; 14.3% in the test with RPMI-8226 leukemia; 25.2% in the test with OVCAR-8 ovarian; 63.1% with OVCAR-4 ovarian. Further, the growth in the test with SK-OV-3 ovarian is 2.1% (active); in the test with IGROV1 ovarian, 29.1%; in the test with OVCAR-3 ovarian, -5.22% (active); with HS 578T breast it was -13% (active); in the test with NCI/ADR-RES ovarian, 4.17% (active).
